Measured values as given in PubChem BioAssay (EPA / NIEHS).
Several values for one entry are separate records, joined by “and”; a condition that tells them apart may be missing. Identical values can stand only once. A structure can be active in one record and inactive in another. Activity calls are given as the source filed them. How the source made its calls: active means hit-call score of the fitted dose curve at least 0.9, where 1 is the maximum; inactive means score below 0.9.

Read-out: urokinase plasminogen activator (uPA), PLAU (gene 5328)
Experiment: BSK_KF3CT_uPA: BioMAP Diversity Plus: KF3CT Assay for urokinase plasminogen activator (uPA) Biomarker Activity (AID 2283075)
Conditions: primary human keratinocytes with fibroblasts; actives raise or lower the signal
Procedure, shortened: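 Skin co-culture (keratinocytes + foreskin fibroblasts), human primary; 24 h post-dose; uPA by ELISA; gain/loss fit vs DMSO baseline.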

Chain of E-selectin (Homo sapiens) (P16581 whole entry, looked up): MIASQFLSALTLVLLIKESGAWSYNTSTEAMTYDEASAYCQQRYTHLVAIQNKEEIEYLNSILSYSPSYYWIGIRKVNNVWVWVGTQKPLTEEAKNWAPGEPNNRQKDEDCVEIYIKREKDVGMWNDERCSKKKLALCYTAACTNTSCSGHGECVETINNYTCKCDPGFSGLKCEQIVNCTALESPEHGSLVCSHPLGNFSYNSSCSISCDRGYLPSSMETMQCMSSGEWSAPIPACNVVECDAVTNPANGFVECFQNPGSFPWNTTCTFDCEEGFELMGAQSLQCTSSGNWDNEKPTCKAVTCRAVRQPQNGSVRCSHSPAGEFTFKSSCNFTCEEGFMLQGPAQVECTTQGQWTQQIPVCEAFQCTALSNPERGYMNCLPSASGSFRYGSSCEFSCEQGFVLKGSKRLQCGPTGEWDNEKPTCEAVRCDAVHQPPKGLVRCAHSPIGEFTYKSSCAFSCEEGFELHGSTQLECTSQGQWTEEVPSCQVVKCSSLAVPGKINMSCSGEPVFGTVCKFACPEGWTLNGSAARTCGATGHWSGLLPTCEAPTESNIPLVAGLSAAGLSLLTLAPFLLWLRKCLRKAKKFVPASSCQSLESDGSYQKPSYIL

Compound	AC50	outcome
O=S(=O)(OCC(F)(F)F)C(F)(F)C(F)(F)C(F)(F)C(F)(F)F	9.13 µM (active)	inactive
C=CC(=O)OCC(F)(F)C(F)(F)C(F)(F)C(F)(F)C(F)(F)C(F)(F)C(F)(F)C(F)F	–	inactive
NS(=O)(=O)C(F)(F)C(F)(F)C(F)(F)C(F)(F)C(F)(F)C(F)(F)F	–	inactive
CC(C)CCCC(C)CCO (configuration not stated)	36.1 µM (active)	–
CCN(CC)c1ccc(C=O)cc1	–	inactive
O=C=Nc1cccc2c(N=C=O)cccc12	–	inactive
C=CC(=O)OCCC(F)(F)C(F)(F)C(F)(F)C(F)(F)F	–	inactive
OCCCCC(F)(F)C(F)(F)C(F)(F)C(F)(F)F	–	inactive
O=C(O)CCC(F)(F)C(F)(F)C(F)(F)C(F)(F)C(F)(F)C(F)(F)C(F)(F)F	–	inactive
CCN(CC)c1ccc(N=Nc2ccccc2)cc1	–	inactive
O=S(=O)(Cl)C(F)(F)C(F)(F)C(F)(F)C(F)(F)C(F)(F)C(F)(F)C(F)(F)C(F)(F)F	–	inactive
O=C(Cl)C(F)(F)C(F)(F)C(F)(F)C(F)(F)C(F)(F)C(F)(F)F	–	inactive
Cc1cc(O)c(C(C)(C)C)cc1C(C)(C)C	3.78 µM (active)	–
FC(F)(F)C(F)(F)C(F)(F)CC1CO1 (configuration not stated)	–	inactive
O=C(O)C(F)(F)C(F)(F)C(F)(F)C(=O)O	–	inactive
Cc1cnccn1	–	inactive
CN(C(=O)C(F)(F)C(F)(F)C(F)(F)F)[Si](C)(C)C	–	inactive

Compound	AC50	outcome
Brc1nc2ccccc2s1	–	inactive
CCN(CC)c1ccc2c(c1)Oc1cc(N(CC)CC)ccc1C21OC(=O)c2ccccc21	–	inactive
NC(O)(C(F)(F)F)C(F)(F)F	–	inactive
O=C(O)C(F)(F)OC(F)(F)C(F)(F)OC(F)(F)C(F)(F)OC(F)(F)F	–	inactive
O=C(O)C(F)(F)C(F)(F)C(F)(F)C(F)(F)C(F)(F)C(F)(F)C(F)F	–	inactive
NC(=O)C(F)(F)C(F)(F)C(F)(F)C(F)F	–	inactive
OC(O)C(F)(F)C(F)(F)F	–	inactive
COC(F)(C(F)F)C(F)(F)F (configuration not stated)	–	inactive
Cc1ccc(O)c(-n2nc3ccccc3n2)c1	–	inactive
CCN=C1C=CC(=C(c2ccc(N(CC)CC)cc2)c2ccc(N(CC)CC)cc2)c2ccccc21	2.62 µM (active) and 1.92 µM (active)	–
NC(=O)C(F)(F)C(F)(F)C(F)(F)C(F)(F)C(F)(F)C(F)(F)C(F)(F)F	–	inactive
FC(F)(F)C(F)(F)C(F)(F)C(F)(F)C(F)(F)C(F)(F)C(F)(F)CCI	–	inactive
Cc1ccc(S(=O)(=O)C(I)I)cc1	6.22 µM (active)	–
OCCCC(F)(F)C(F)(F)C(F)(F)C(F)(F)C(F)(F)C(F)(F)C(F)(F)C(F)(F)F	14.9 µM (active) and 9.45 µM (active)	–
NC(=O)C(F)(F)C(F)(F)C(F)(F)C(F)(F)C(N)=O	–	inactive
O=C(O)CCC(F)(F)C(F)(F)C(F)(F)F	–	inactive

Read-out: CD40, CD40 (gene 958)
Experiment: BSK_LPS_CD40: BioMAP Diversity Plus: LPS Assay for CD40 Biomarker Activity (AID 2283076)
Conditions: primary human HUVEC with PBMC; actives raise or lower the signal
Procedure, shortened: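 Using a multiplexed primary human co-culture (umbilical vein endothelium plus PBMC), CD40 was read by ELISA 24 h after dosing, with cytotoxicity tracked by sulforhodamine B staining of parallel cultures and activity fitted bidirectionally versus DMSO.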

Compound	AC50	outcome
O=S(=O)(OCC(F)(F)F)C(F)(F)C(F)(F)C(F)(F)C(F)(F)F	24.3 µM (active)	inactive
CC(C)CCCC(C)CCO (configuration not stated)	–	inactive
CCN(CC)c1ccc(C=O)cc1	–	inactive
OCCCCC(F)(F)C(F)(F)C(F)(F)C(F)(F)F	–	inactive
O=C(O)CCC(F)(F)C(F)(F)C(F)(F)C(F)(F)C(F)(F)C(F)(F)C(F)(F)F	–	inactive
CCN(CC)c1ccc(N=Nc2ccccc2)cc1	28.6 µM (active)	–
O=C(Cl)C(F)(F)C(F)(F)C(F)(F)C(F)(F)C(F)(F)C(F)(F)F	–	inactive
Cc1cc(O)c(C(C)(C)C)cc1C(C)(C)C	5.28 µM (active)	–
O=C(O)C(F)(F)C(F)(F)C(F)(F)C(=O)O	–	inactive
NC(O)(C(F)(F)F)C(F)(F)F	–	inactive
O=C(O)C(F)(F)C(F)(F)C(F)(F)C(F)(F)C(F)(F)C(F)(F)C(F)F	–	inactive
OCCCC(F)(F)C(F)(F)C(F)(F)C(F)(F)C(F)(F)C(F)(F)C(F)(F)C(F)(F)F	34.7 µM (active) and 32.9 µM (active)	–
O=C(O)CCC(F)(F)C(F)(F)C(F)(F)F	–	inactive

Read-out: E-selectin (Homo sapiens) (UniProt P16581)
Experiment: BSK_LPS_Eselectin: BioMAP Diversity Plus: LPS Assay for Eselectin Biomarker Activity (AID 2283077)
Conditions: primary human HUVEC with PBMC; actives raise or lower the signal
Procedure, shortened: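 Dose chemical onto LPS-driven HUVEC/PBMC co-culture; after 24 h, run ELISA for E-selectin; fit up- and down-going responses relative to DMSO control.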

Compound	AC50	outcome
O=S(=O)(OCC(F)(F)F)C(F)(F)C(F)(F)C(F)(F)C(F)(F)F	41.4 µM (active)	inactive
C=CC(=O)OCC(F)(F)C(F)(F)C(F)(F)C(F)(F)C(F)(F)C(F)(F)C(F)(F)C(F)F	–	inactive
NS(=O)(=O)C(F)(F)C(F)(F)C(F)(F)C(F)(F)C(F)(F)C(F)(F)F	–	inactive
CC(C)CCCC(C)CCO (configuration not stated)	–	inactive
CCN(CC)c1ccc(C=O)cc1	–	inactive
O=C=Nc1cccc2c(N=C=O)cccc12	–	inactive
C=CC(=O)OCCC(F)(F)C(F)(F)C(F)(F)C(F)(F)F	–	inactive
OCCCCC(F)(F)C(F)(F)C(F)(F)C(F)(F)F	–	inactive
O=C(O)CCC(F)(F)C(F)(F)C(F)(F)C(F)(F)C(F)(F)C(F)(F)C(F)(F)F	–	inactive
CCN(CC)c1ccc(N=Nc2ccccc2)cc1	–	inactive
O=S(=O)(Cl)C(F)(F)C(F)(F)C(F)(F)C(F)(F)C(F)(F)C(F)(F)C(F)(F)C(F)(F)F	–	inactive
O=C(Cl)C(F)(F)C(F)(F)C(F)(F)C(F)(F)C(F)(F)C(F)(F)F	–	inactive
Cc1cc(O)c(C(C)(C)C)cc1C(C)(C)C	6.95 µM (active)	–
FC(F)(F)C(F)(F)C(F)(F)CC1CO1 (configuration not stated)	–	inactive
O=C(O)C(F)(F)C(F)(F)C(F)(F)C(=O)O	–	inactive
Cc1cnccn1	–	inactive
CN(C(=O)C(F)(F)C(F)(F)C(F)(F)F)[Si](C)(C)C	–	inactive

Compound	AC50	outcome
Brc1nc2ccccc2s1	–	inactive
CCN(CC)c1ccc2c(c1)Oc1cc(N(CC)CC)ccc1C21OC(=O)c2ccccc21	–	inactive
NC(O)(C(F)(F)F)C(F)(F)F	–	inactive
O=C(O)C(F)(F)OC(F)(F)C(F)(F)OC(F)(F)C(F)(F)OC(F)(F)F	–	inactive
O=C(O)C(F)(F)C(F)(F)C(F)(F)C(F)(F)C(F)(F)C(F)(F)C(F)F	–	inactive
NC(=O)C(F)(F)C(F)(F)C(F)(F)C(F)F	–	inactive
OC(O)C(F)(F)C(F)(F)F	–	inactive
COC(F)(C(F)F)C(F)(F)F (configuration not stated)	–	inactive
Cc1ccc(O)c(-n2nc3ccccc3n2)c1	–	inactive
CCN=C1C=CC(=C(c2ccc(N(CC)CC)cc2)c2ccc(N(CC)CC)cc2)c2ccccc21	974 nM (active) and 574 nM (active)	–
NC(=O)C(F)(F)C(F)(F)C(F)(F)C(F)(F)C(F)(F)C(F)(F)C(F)(F)F	–	inactive
FC(F)(F)C(F)(F)C(F)(F)C(F)(F)C(F)(F)C(F)(F)C(F)(F)CCI	–	inactive
Cc1ccc(S(=O)(=O)C(I)I)cc1	3.3 µM (active)	–
OCCCC(F)(F)C(F)(F)C(F)(F)C(F)(F)C(F)(F)C(F)(F)C(F)(F)C(F)(F)F	15.3 µM (active) and 30 µM (active)	–
NC(=O)C(F)(F)C(F)(F)C(F)(F)C(F)(F)C(N)=O	–	inactive
O=C(O)CCC(F)(F)C(F)(F)C(F)(F)F	–	inactive
